Records with an inconclusive call do not appear. Entries that show only a call come without a potency. Unmarked numbers belong to inactive results. Activity calls are given as the source filed them. Calls follow the shape of the dose curve; as a rule, active = well fitted activation curve with a large enough effect in the repeat runs; inconclusive = weak or mixed curves; inactive = flat fitted curve, though single readings scatter.
Test: A CellTox Green Cytotoxicity Assay to monitor cytotoxicity in HEK293 cells - 24 hour (AID 1224875); also: nearly all actives have a fitted effect of over 45% in size
Conditions: CellTox Green fluorescence; series mostly up to 76.8 µM
Excerpt: National Center for Advancing Translational Sciences [NCATS]
NIH Chemical Genomics Center [NCGC]
U.S. Environmental Protection Agency [EPA]
National Institutes of Environmental Health Sciences [NIEHS]
National Toxicology Program [NTP]
Cell-based models are critical for drug discovery. Determining the natural cytotoxic effects resulting from test compounds is an essential research activity. A CellTox Green Cytotoxicity Assay to monitor cytotoxicity in real time of continues cell culture during 40 hours of the compound treatment was used to screen Tox21 10K library compounds in Hek293 cells. CellTox Green Cytotoxicity Assay is a nonlytic, homogeneous, biofluorescent method to measure cytotoxicity in cell culture after experimental manipulation. The assay system uses a proprietary asymmetric cyanine dye that is excluded from viable cells but preferentially stains the dead cell's DNA. […] Viable cells produce no appreciable increases in fluorescence. Therefore, the fluorescence signal produced by the binding interaction with dead cell DNA is proportional to cytotoxicity.
The mixture of Hek293 cell suspension and reagents were dispensed at 600cells/6 ul/well in 1536-well tissue culture treated black solid bottom plates using a Multidrop dispenser. After the assay plates were incubated at a 37 C/5% CO2 incubator for 5 hours, 23 nL of compounds dissolved in DMSO, positive and negative controls was transferred to the assay plate by a pintool work station. The plates were incubated at 37 C for 40 hours. The fluorescence intensity were measured at 0h, 8h, 16h, 24h, 32h and 40h time points using ViewLux plate reader during compound treatment.
Potency is read from the fitted curve at half-maximal effect.

Compound	Potency	activity change
CCCCCCOC(=O)CCCCCCCC(=O)OCCCCCC	inactive	–
CC(C)CCCCCOC(=O)CCCCC(=O)OCCCCCC(C)C	inactive	–
C=CC(C)(C)CC(=O)OC	inactive	–
CCCCCCCC/C=C\CCCCCCCC(=O)OC(CO)CO	inactive	–
CCOC(=O)c1ccccc1OC	inactive	–
O=C(CS)OCCOC(=O)CS	inactive	–
Cc1c(C(=O)NN2CCCCC2)nn(-c2ccc(Cl)cc2Cl)c1-c1ccc(Cl)cc1	inactive	–
NC(=O)Nc1ccc(Cl)c(Cl)c1	inactive	–
CC(C)c1nnc2ccc(-c3ocnc3-c3cc(F)ccc3F)cn12	inactive	–
O=S1OCCO1	inactive	–
O=c1[nH]c2ccc(S(=O)CCN3CCC(Cc4ccc(F)cc4)CC3)cc2o1 (stereo not given)	inactive	–
O=C(OCCOCCO)c1ccccc1Nc1cccc(C(F)(F)F)c1	inactive	–
CCCCC/C(=C\c1ccccc1)CO	48.4 µM (active)	–
C1COCO1	inactive	–
COC(=O)c1cc(S(N)(=O)=O)ccc1OC	inactive	–
COCc1c(C(C)C)nc(C(C)C)c(/C=C/[C@@H](O)C[C@@H](O)CC(=O)O)c1-c1ccc(F)cc1	inactive	–
COc1cc2[nH]c(=O)[nH]c(=O)c2cc1OC	inactive	–
CC(C)=CC=O	inactive	–
CCCCC(CC)CNCC(CC)CCCC (stereo not given)	inactive	–
CCCCCCCC/C=C\CCCCCCCC(=O)OC	inactive	–

Compound	Potency	activity change
C[N+](C)(C)CCOC(N)=O	inactive	–
CC(C)OCC1CO1 (stereo not given)	inactive	–
CCOc1cc(N)c(Cl)cc1C(=O)NCC1CN(Cc2ccc(F)cc2)CCO1 (stereo not given)	inactive	–
CCCCCCCCCCCCCCCCBr	–	2.71% [at 15.8 µM, active compounds read high]
Cc1nc2ccccc2s1	inactive	–
CC(COc1ccc(C(C)(C)C)cc1)OS(=O)OCCCl (stereo not given)	inactive	–
COC(=O)Nc1nc2ccc(C(=O)c3cccs3)cc2[nH]1	inactive	–
Cc1ccnc2ccccc12	inactive	–
N#C[C@@H]1C[C@@H]2C[C@@H]2N1C(=O)[C@@H](N)C12CC3CC(CC(O)(C3)C1)C2	inactive	–
OCC1CC=CCC1 (stereo not given)	inactive	–
COC(=O)c1cc(Cl)ccc1NS(=O)(=O)C(F)(F)F	inactive	–
CCC(Cc1ccccc1)(C(=O)c1ccc(N2CCOCC2)cc1)N(C)C (stereo not given)	inactive	–
CC(=N\O)/C(C)=N/O	inactive	–
O=C(O)c1cccc(O)c1	inactive	–
COC(OC)(C(=O)c1ccccc1)c1ccccc1	inactive	–
Oc1cc(O)c(Cl)cc1Cl	inactive	–
CN1C(=O)CC(C)(c2ccccc2)C1=O (stereo not given)	inactive	–
CCCCN(CCCC)C(=S)SSC(=S)N(CCCC)CCCC	inactive	–
Fc1c(F)c(F)c(Br)c(F)c1F	inactive	–
CCCCC(CC)C(=O)OCCOCCOCCOCCOC(=O)C(CC)CCCC (stereo not given)	inactive	–
